Measured values: PubChem BioAssay (Tox21)
“And” between values parts separate entries of the source, which are not always exact repeats. Identical values can stand only once. The source holds several records for some structures; these can differ, active in one and inactive in another. The source made the active and inactive calls. Entries that show only a call come without a potency. Unless noted, calls come from the whole dose curve; as a rule, active = well fitted curve in the direction sought with a large enough effect in the repeat runs; inconclusive = weak or mixed curves; inactive = no such curve, though single readings can be large; an effect the other way counts as inactive or inconclusive.

Legend:
[1] = qHTS assay to identify small molecule antagonists of the thyroid receptor (TR) signaling pathway - cell viability counter screen (AID 743064); note: nearly all actives have a fitted effect of over 50% in size; note: potency is the fitted concentration of half-maximal effect
Outline: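 Fluorescence from CellTiter-Fluor, added after 23.5 h exposure at 37 °C, reported viability of GH3.TRE-Luc cells co-treated with compound and 1 nM T3. Measured in the same wells as the luciferase TR readout.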

[2] = qHTS assay to identify small molecule antagonists of the thyroid receptor (TR) signaling pathway (AID 743065); note: nearly all actives have a fitted effect of over 55% in size; note: potency is the fitted concentration of half-maximal effect
Outline: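 GH3.TRE-Luc rat pituitary cells (two TREs driving luciferase) were dosed with compound, then stimulated with 1 nM T3 (final) for 23.5 h at 37 C. ONE-Glo luminescence was the read-out, with CellTiter-Fluor fluorescence as the cytotoxicity counter-screen.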

[3] = system: thyroid hormone receptor (rat, GH3 cells); test: qHTS assay to identify small molecule agonists of the thyroid receptor (TR) signaling pathway (AID 743066; calls by dose curve; note: potency is the fitted concentration of half-maximal effect)
[4] = qHTS assay to identify small molecule antagonists of the estrogen receptor alpha (ER-alpha) signaling pathway - cell viability counter screen (AID 743074; calls by dose curve; note: nearly all actives have a fitted effect of over 45% in size)
[5] = qHTS assay to identify small molecule antagonists of the estrogen receptor alpha (ER-alpha) signaling pathway using the BG1 cell line - cell viability counter screen (AID 743081);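 note: compound given together with 17beta-estradiol as the ER stimulus; nearly all actives have a fitted effect of over 45% in size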; note: potency is the fitted concentration of half-maximal effect
Aromatase (Homo sapiens) = Aromatase (Homo sapiens) (UniProt P11511); test: qHTS assay to identify aromatase inhibitors (AID 743083); note: nearly all actives have a fitted effect of over 55% in size; note: potency is the fitted concentration of half-maximal effect
[6] = biological target: Estrogen receptor (Homo sapiens) (UniProt P03372); test: qHTS assay to identify small molecule antagonists of the estrogen receptor alpha (ER-alpha) signaling pathway (AID 743069; active = well fitted curve in the direction sought with a large enough effect in the signal ratio in the repeat runs, not every such curve was filed as active; inconclusive = weak or mixed curves, or effect the other way; inactive = no such curve, though single readings can be large or run the other way; the % refers to the signal ratio)
Outline: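 In this cell-based reporter format, GripTite HEK293 cells harbouring ER-alpha-UAS-bla were grown overnight with 2% charcoal-stripped FBS, dosed with DMSO-dissolved compounds, then challenged with 17beta-estradiol. After 18 hr at 37C, beta-lactamase activity was detected by FRET fluorescence.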

[7] = biological target: Estrogen receptor (Homo sapiens) (UniProt P03372); test: qHTS assay to identify small molecule agonists of the estrogen receptor alpha (ER-alpha) signaling pathway (AID 743075; calls by dose curve; note: potency is the fitted concentration of half-maximal effect)
[8] = biological target: Estrogen receptor (Homo sapiens) (UniProt P03372); test: qHTS assay to identify small molecule agonists of the estrogen receptor alpha (ER-alpha) signaling pathway using the BG1 cell line (AID 743079); conditions: BG1Luc4E2 cells, ERE-luciferase agonist, 22 h; activation: at 70.3 µM (top of the series) unless noted; note: nearly all actives have a fitted effect of over 20% in size; note: potency is the fitted concentration of half-maximal effect
[9] = qHTS assay to identify small molecule antagonists of the estrogen receptor alpha (ER-alpha) signaling pathway using the BG1 cell line (AID 743080; calls by dose curve;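 note: BG1 cells stimulated with 17beta-estradiol alongside compound; nearly all actives have a fitted effect of over 25% in size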)
Outline: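 BG1-Luc-4E2 cells (endogenous full-length ER-alpha, stable 4×ERE-luciferase) were starved 5 days in phenol-red-free medium with 10% charcoal-stripped FBS, plated 24 h, then given compound plus 17beta-estradiol for 21.5 h at 37 C; ONE-Glo luminescence read after 30 min.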

Aromatase (Homo sapiens), sequence (P11511 whole entry, looked up): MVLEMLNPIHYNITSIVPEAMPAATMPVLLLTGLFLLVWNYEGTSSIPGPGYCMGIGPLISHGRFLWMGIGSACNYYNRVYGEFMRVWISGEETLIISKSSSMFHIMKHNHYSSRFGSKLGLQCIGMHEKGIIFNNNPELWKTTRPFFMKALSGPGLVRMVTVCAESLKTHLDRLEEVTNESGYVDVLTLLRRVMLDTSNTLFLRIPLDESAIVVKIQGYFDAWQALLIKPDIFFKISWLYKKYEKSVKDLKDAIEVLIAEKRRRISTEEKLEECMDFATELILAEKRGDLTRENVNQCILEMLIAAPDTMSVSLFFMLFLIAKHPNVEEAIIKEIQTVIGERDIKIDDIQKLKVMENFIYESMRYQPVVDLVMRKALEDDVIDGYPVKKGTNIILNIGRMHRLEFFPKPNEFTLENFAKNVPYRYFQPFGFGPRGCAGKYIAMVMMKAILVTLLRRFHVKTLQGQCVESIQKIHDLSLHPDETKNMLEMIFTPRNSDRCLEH
Estrogen receptor (Homo sapiens), sequence (P03372 whole entry, looked up): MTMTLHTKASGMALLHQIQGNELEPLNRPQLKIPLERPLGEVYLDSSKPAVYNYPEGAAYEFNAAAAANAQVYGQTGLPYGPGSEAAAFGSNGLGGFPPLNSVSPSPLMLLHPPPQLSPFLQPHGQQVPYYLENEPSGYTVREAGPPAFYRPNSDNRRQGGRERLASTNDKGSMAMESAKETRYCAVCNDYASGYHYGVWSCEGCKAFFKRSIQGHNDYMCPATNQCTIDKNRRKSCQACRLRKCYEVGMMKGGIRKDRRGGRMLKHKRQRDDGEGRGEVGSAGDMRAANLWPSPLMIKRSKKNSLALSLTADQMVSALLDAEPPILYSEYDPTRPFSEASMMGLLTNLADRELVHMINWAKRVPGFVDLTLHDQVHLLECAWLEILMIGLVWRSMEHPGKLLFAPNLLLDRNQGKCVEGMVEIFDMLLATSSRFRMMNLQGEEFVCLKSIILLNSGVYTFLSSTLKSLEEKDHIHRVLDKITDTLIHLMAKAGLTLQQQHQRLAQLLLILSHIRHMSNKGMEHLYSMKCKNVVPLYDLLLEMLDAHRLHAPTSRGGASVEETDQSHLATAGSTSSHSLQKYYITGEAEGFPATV

| Compound | Potency [1] | Potency [2] | Potency [3] | Potency [4] | Potency [5] | Potency (Aromatase (Homo sapiens)) | Potency [6] | Potency [7] | Potency [8] | Potency [9] | activation [8] |
| --- | --- | --- | --- | --- | --- | --- | --- | --- | --- | --- | --- |
| NC(=O)c1ncn([C@@H]2O[C@H](CO)[C@@H](O)[C@H]2O)n1 | 33.5 µM (active) | 13.3 µM (active) and 28.8 µM (active) | inactive | inactive | inactive | inactive |  |  |  |  |  |
| C=C1C[C@]23C[C@@]1(O)CC[C@H]2[C@@]12C=C[C@H](O)[C@@](C)(C(=O)O1)[C@H]2[C@@H]3C(=O)O | inactive | inactive | inactive | inactive | inactive | inactive |  |  |  |  |  |
| COC(=O)OC | inactive | inactive | inactive | inactive | inactive | inactive |  |  |  |  |  |
| O=C(O)C1=NN(c2ccc(S(=O)(=O)O)cc2)C(=O)C1 | inactive |  |  | inactive | inactive | inactive | inactive | inactive | inactive | inactive |  |
| COc1cc(NC(=O)CC(C)=O)c(OC)cc1Cl | inactive |  | inactive | inactive | inactive | inactive and 12.2 µM (active) |  | inactive | inactive | inactive |  |
| O=C1OC(=O)c2c(Cl)c(Cl)c(Cl)c(Cl)c21 | inactive | inactive | inactive | inactive | inactive | inactive |  |  |  |  |  |
| Cc1ccc(C)c(S(=O)(=O)O)c1 | inactive | inactive | inactive | inactive | inactive | inactive |  |  |  |  |  |
| O=c1n(CCCN2CCN(c3cccc(Cl)c3)CC2)nc2ccccn12 | inactive | inactive | inactive | inactive | inactive | inactive |  |  |  |  |  |
| O=[N+]([O-])c1cc(C(F)(F)F)ccc1Cl | inactive | inactive | inactive | inactive | inactive | inactive |  |  |  |  |  |
| COCN(COC)c1nc(N(COC)COC)nc(N(COC)COC)n1 | inactive |  |  | inactive | inactive | inactive | inactive | inactive | inactive | inactive |  |
| CC1=CC(=O)CC(C)(C)C1 | inactive | inactive | inactive | inactive | inactive | inactive |  |  |  |  |  |
| O=C1O[C@H]([C@H](O)CO)C(O)=C1O | inactive |  | inactive | inactive | inactive | inactive |  |  |  |  |  |
| CCCN(CCC)C(=O)SCC | inactive | inactive |  | inactive | inactive | inactive | inactive | inactive | inactive | inactive |  |
| CC1(C)[C@@H](O[C@H]2O[C@H](C(=O)O)[C@@H](O)[C@H](O)[C@H]2O[C@@H]2O[C@H](C(=O)O)[C@@H](O)[C@H](O)[C@H]2O)CC[C@]2(C)[C@H]3C(=O)C=C4[C@@H]5C[C@@](C)(C(=O)O)CC[C@]5(C)CC[C@@]4(C)[C@]3(C)CC[C@@H]12 | inactive |  | inactive | inactive | inactive | inactive |  |  |  |  |  |
| Clc1cccc(Cl)c1NC1=NCCN1 | inactive | inactive | inactive | inactive | inactive | inactive |  |  |  |  |  |
| Cc1cccc(C)c1[N+](=O)[O-] | inactive | inactive | inactive and 61.1 µM (active) | inactive | inactive | inactive |  |  |  |  |  |

| Compound | Potency [1] | Potency [2] | Potency [3] | Potency [4] | Potency [5] | Potency (Aromatase (Homo sapiens)) | Potency [6] | Potency [7] | Potency [8] | Potency [9] | activation [8] |
| --- | --- | --- | --- | --- | --- | --- | --- | --- | --- | --- | --- |
| CO[Si](CCCNCCN)(OC)OC | inactive | inactive | inactive | inactive | inactive | inactive |  |  |  |  |  |
| Cc1ncc(CO)c(CO)c1O | inactive |  |  | inactive | inactive | inactive |  |  |  |  |  |
| COc1ccccc1[N+](=O)[O-] | inactive | inactive | inactive | inactive | inactive | inactive |  |  |  |  |  |
| O=c1c(O)c(-c2ccc(O)c(O)c2)oc2cc(O)cc(O)c12 | inactive and 30.9 µM (active) |  | inactive | inactive | inactive | inactive |  | 24.6 µM [inconclusive] (active) [middle of 4 runs] | 29.8 µM (active) and 68.7 µM (active) | inactive | 18.1% [at 95 µM] (active) |
| CCCCCCCCC(=O)O |  | inactive | inactive | inactive | inactive | inactive | inactive | inactive | inactive | inactive |  |
| CC(C)=CCC/C(C)=C/C=O |  | inactive | inactive | inactive | inactive | inactive | inactive | inactive | inactive | inactive |  |
| CC(=O)CC(=O)N(C)C |  | inactive | inactive | inactive | inactive | inactive | inactive | inactive | inactive | inactive |  |
| O=Cc1ccc(CO)o1 |  | inactive | inactive | inactive | inactive | inactive | inactive | inactive | inactive | inactive |  |
| CC(=O)OCc1ccc2c(c1)OCO2 | inactive | inactive | inactive | inactive | inactive | inactive |  |  |  |  |  |
| CC(C)c1ccc(C(C)C)cc1 |  | inactive | inactive | inactive | inactive | inactive | inactive | inactive | inactive | inactive |  |
| c1cnc2c(c1)ccc1cccnc12 | 7.77 µM (active) and 6.86 µM (active) and 15.4 µM (active) |  | inactive | inactive | 15.5 µM (active) | 6.17 µM (active) and 6.86 µM (active) and 9.69 µM (active) |  |  |  |  |  |
| CCc1cccc(CC)c1N |  | inactive | inactive | inactive | inactive | inactive | inactive | inactive | inactive | inactive |  |
| Oc1ccc(Cc2ccccc2O)cc1 | inactive |  | inactive | inactive | inactive | inactive |  | 11.1 µM [inconclusive] (active) and 24.5 µM [inconclusive] (active) | 9.81 µM (active) and 6.11 µM (active) | inactive |  |
| NC1CCCCC1N (stereo not drawn) |  |  |  | inactive | inactive | inactive |  |  |  |  |  |
| OCCOCCOCCOCCOCCO |  | inactive | inactive | inactive | inactive | inactive |  |  |  |  |  |
| Brc1ccc(Oc2ccc(Br)cc2)cc1 |  | inactive | inactive | inactive | inactive |  |  |  |  |  |  |
